These results are taken from the supplement of paper PMC7057948, “A genome-wide approach for identification and characterisation of metabolite-inducible systems” (Nature Communications, 2020).

SMILES strings stand for the structures.
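Further: RFP excited at 585 nm with emission read at 620 nm, culture medium blanks subtracted from fluorescence and absorbance prior to normalisation.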

The first experiment has as its system SauR/P_H16_RS13695 sulfonatoacetate biosensor (pEH157). Nature of the experiment: relative induction of RFP reporter vs primary effector (background-corrected); higher = stronger activation of the biosensor. To be noted: inducer concentration 5 mM; 6 h; Cupriavidus necator H16; minimal medium + 0.4% gluconate. The procedure:
(§1)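 C. necator H16 strains, each carrying one of 21 transcription factor/inducible promoter–mRFP biosensor plasmids, were grown in minimal medium in 96-well plates (robotic platform). Each was exposed to 46 structurally or metabolically related compounds at 5 mM at 30 °C. OD-normalised RFP fluorescence was read 6 h later and expressed as relative induction (%) = 100 × (FL compound − FL uninduced)/(FL primary inducer − FL uninduced); mean of n=4.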
In the case of `O=CC(=O)O` [glyoxylate], the “relative induction of RFP reporter” value was -0.00107%.
With `CCC(=O)O` [propanoate], the “relative induction of RFP reporter” value stood at 0.0421%.
For `O=C(O)/C=C/C(=O)O` [fumarate], the “relative induction of RFP reporter” value came out at 0.00629%.
As to `O=C(O)C[C@H](O)C(=O)O` [L-malate], the “relative induction of RFP reporter” value was -0.0175%.
Consider `O=C(O)/C=C\C=C/C(=O)O` [cis,cis-muconate], for which the “relative induction of RFP reporter” value was -0.0287%.
Still for that read-out and setting: then `O=C(O)c1cccnc1` [nicotinate], with 0.0909%.
With `Oc1ccccc1O` [catechol], the “relative induction of RFP reporter” value came to 0.114%.
Consider `O=C(O)[C@@H](O)[C@@H](O)[C@H](O)[C@@H](O)C(=O)O` [glucarate], for which the “relative induction of RFP reporter” value was -0.0162%.
Turning to `O=C(O)c1ccc(O)cc1` [4-hydroxybenzoate], the “relative induction of RFP reporter” value was -0.0101%.
With `O=C(O)C(O)c1ccccc1` (configuration not stated) [mandelic acid], the “relative induction of RFP reporter” value is 0.0426%.
With `O=c1cc[nH]c(=O)[nH]1` [uracil], the “relative induction of RFP reporter” value was -0.0169%.
Consider `O=C(O)C(O)C(=O)O` [tartronic acid], for which the “relative induction of RFP reporter” value was found to be 0.0532%.

In the next experiment the test system is TtdR/P_H16_RS10665 tartrate biosensor (pEH083). The experiment is described as above. To be noted: inducer concentration 5 mM; 6 h; Cupriavidus necator H16; minimal medium + 0.4% gluconate. How it is done:
as §1
`O=CC(=O)O` [glyoxylate]: the “relative induction of RFP reporter” value was 0.296%.
For the compound `CCC(=O)O` [propanoate], the “relative induction of RFP reporter” value was -0.423%.
Regarding `O=C(O)/C=C/C(=O)O` [fumarate], the “relative induction of RFP reporter” value worked out at 0.78%.
On to `O=C(O)C[C@H](O)C(=O)O` [L-malate], for which the “relative induction of RFP reporter” value was 1.58%.
On the same count and under the same terms, under `O=C(O)/C=C\C=C/C(=O)O` [cis,cis-muconate] stands 0.125%; under `O=C(O)c1cccnc1` [nicotinate], -0.44%.
Consider `Oc1ccccc1O` [catechol], for which the “relative induction of RFP reporter” value turned out to be 2.09%.
Consider `O=C(O)[C@@H](O)[C@@H](O)[C@H](O)[C@@H](O)C(=O)O` [glucarate], for which the “relative induction of RFP reporter” value is -0.0655%.
`O=C(O)c1ccc(O)cc1` [4-hydroxybenzoate]: the “relative induction of RFP reporter” value came to 0.895%.
As to `O=C(O)C(O)c1ccccc1` (configuration not stated) [mandelic acid], the “relative induction of RFP reporter” value was -0.395%.
With `O=c1cc[nH]c(=O)[nH]1` [uracil], the “relative induction of RFP reporter” value was -0.0341%.
On the same count and under the same terms, then `O=C(O)C(O)C(=O)O` [tartronic acid], with 0.714%.

The next experiment deals with XdhR/P_H16_RS05055 xanthine biosensor (pEH154). The description is as above. As to conditions: inducer concentration 5 mM; 6 h; Cupriavidus necator H16; minimal medium + 0.4% gluconate. How it is done:
as §1
As for `O=CC(=O)O` [glyoxylate], the “relative induction of RFP reporter” value is -0.199%.
Consider `CCC(=O)O` [propanoate], for which the “relative induction of RFP reporter” value is -0.832%.
For the compound `O=C(O)/C=C/C(=O)O` [fumarate], the “relative induction of RFP reporter” value came to 0.739%.
On the same count and under the same terms, then `O=C(O)C[C@H](O)C(=O)O` [L-malate], with 0.88%; and `O=C(O)/C=C\C=C/C(=O)O` [cis,cis-muconate], with -0.143%.
Consider `O=C(O)c1cccnc1` [nicotinate], for which the “relative induction of RFP reporter” value stood at 0.0721%.
For the compound `Oc1ccccc1O` [catechol], the “relative induction of RFP reporter” value was 0.259%.
Take `O=C(O)[C@@H](O)[C@@H](O)[C@H](O)[C@@H](O)C(=O)O` [glucarate]: the “relative induction of RFP reporter” value amounted to 0.202%.
As to `O=C(O)c1ccc(O)cc1` [4-hydroxybenzoate], the “relative induction of RFP reporter” value was -0.191%.
`O=C(O)C(O)c1ccccc1` (configuration not stated) [mandelic acid]: the “relative induction of RFP reporter” value was -0.0998%.
Turning to `O=c1cc[nH]c(=O)[nH]1` [uracil], the “relative induction of RFP reporter” value turned out to be 0.952%.
As to `O=C(O)C(O)C(=O)O` [tartronic acid], the “relative induction of RFP reporter” value was -0.218%.

The next experiment relates to heterologous inducible system pEH002 (rhamnose/acrylate/cumate/itaconate set). The description is as above. As to conditions: inducer concentration 5 mM; 6 h; Cupriavidus necator H16; minimal medium + 0.4% gluconate. How it is done: as §1
As for `O=CC(=O)O` [glyoxylate], the “relative induction of RFP reporter” value is 0.0215%.
As to `CCC(=O)O` [propanoate], the “relative induction of RFP reporter” value was -0.00545%.
Still for that read-out and setting: then `O=C(O)/C=C/C(=O)O` [fumarate], with 0.00534%.
Take `O=C(O)C[C@H](O)C(=O)O` [L-malate]: the “relative induction of RFP reporter” value was found to be 0.00418%.
Take `O=C(O)/C=C\C=C/C(=O)O` [cis,cis-muconate]: the “relative induction of RFP reporter” value was -0.00409%.
Turning to `O=C(O)c1cccnc1` [nicotinate], the “relative induction of RFP reporter” value came out at 0.0144%.
With `Oc1ccccc1O` [catechol], the “relative induction of RFP reporter” value worked out at 0.0302%.
`O=C(O)[C@@H](O)[C@@H](O)[C@H](O)[C@@H](O)C(=O)O` [glucarate]: the “relative induction of RFP reporter” value was determined as 0.0271%.
On the same count and under the same terms, under `O=C(O)c1ccc(O)cc1` [4-hydroxybenzoate] stands 0.0183%.
Regarding `O=C(O)C(O)c1ccccc1` (configuration not stated) [mandelic acid], the “relative induction of RFP reporter” value is 0.0137%.
As for `O=c1cc[nH]c(=O)[nH]1` [uracil], the “relative induction of RFP reporter” value was found to be 0.0212%.
For `O=C(O)C(O)C(=O)O` [tartronic acid], the “relative induction of RFP reporter” value came out at 0.00666%.

A further experiment concerns heterologous inducible system pEH020 (rhamnose/acrylate/cumate/itaconate set). The experiment is described as above. As to conditions: inducer concentration 5 mM; 6 h; Cupriavidus necator H16; minimal medium + 0.4% gluconate. How it is done: as §1
For the compound `O=CC(=O)O` [glyoxylate], the “relative induction of RFP reporter” value was -0.333%.
Still for that read-out and setting: under `CCC(=O)O` [propanoate] stands -0.954%; under `O=C(O)/C=C/C(=O)O` [fumarate], -0.346%.
With `O=C(O)C[C@H](O)C(=O)O` [L-malate], the “relative induction of RFP reporter” value is -0.286%.
As for `O=C(O)/C=C\C=C/C(=O)O` [cis,cis-muconate], the “relative induction of RFP reporter” value amounted to 0.263%.
On to `O=C(O)c1cccnc1` [nicotinate], for which the “relative induction of RFP reporter” value was -1.31%.
Consider `Oc1ccccc1O` [catechol], for which the “relative induction of RFP reporter” value was -0.684%.
`O=C(O)[C@@H](O)[C@@H](O)[C@H](O)[C@@H](O)C(=O)O` [glucarate]: the “relative induction of RFP reporter” value was found to be 0.067%.
The same measure, in the same setting: then `O=C(O)c1ccc(O)cc1` [4-hydroxybenzoate], with -0.27%; and `O=C(O)C(O)c1ccccc1` (configuration not stated) [mandelic acid], with 0.769%; and `O=c1cc[nH]c(=O)[nH]1` [uracil], with 0.742%.
Take `O=C(O)C(O)C(=O)O` [tartronic acid]: the “relative induction of RFP reporter” value was -0.0821%.

A further experiment relates to heterologous inducible system pEH040 (rhamnose/acrylate/cumate/itaconate set). The description is as above. As to conditions: inducer concentration 5 mM; 6 h; Cupriavidus necator H16; minimal medium + 0.4% gluconate. How it is done:
as §1
Regarding `O=CC(=O)O` [glyoxylate], the “relative induction of RFP reporter” value was -0.263%.
As for `CCC(=O)O` [propanoate], the “relative induction of RFP reporter” value turned out to be 0.605%.
With `O=C(O)/C=C/C(=O)O` [fumarate], the “relative induction of RFP reporter” value is -1.36%.
The same measure, in the same setting: under `O=C(O)C[C@H](O)C(=O)O` [L-malate] stands -0.274%; under `O=C(O)/C=C\C=C/C(=O)O` [cis,cis-muconate], 0.756%.
For the compound `O=C(O)c1cccnc1` [nicotinate], the “relative induction of RFP reporter” value is -1.49%.
Take `Oc1ccccc1O` [catechol]: the “relative induction of RFP reporter” value amounted to 4.75%.
On the same count and under the same terms, under `O=C(O)[C@@H](O)[C@@H](O)[C@H](O)[C@@H](O)C(=O)O` [glucarate] stands 0.131%; under `O=C(O)c1ccc(O)cc1` [4-hydroxybenzoate], -0.0264%.
Still for that read-out and setting: under `O=C(O)C(O)c1ccccc1` (configuration not stated) [mandelic acid] stands 1.17%; under `O=c1cc[nH]c(=O)[nH]1` [uracil], -0.00512%; under `O=C(O)C(O)C(=O)O` [tartronic acid], 0.945%.
